# From paper PMC4053984, “DNA binding specificities of the long zinc-finger recombination protein PRDM9”
# Target: PRDM9Cst (Mus musculus (CAST/EiJ))
# Assay: competition EMSA; competition against biotin-labeled 75-bp Hlx1 B6 oligo; 10 mM Tris pH 7.5, 50 mM KCl, 1 mM DTT, 50 ng/ul poly(dI/dC), 0.05% NP-40, crude E. coli extract 3 ul in 20 ul; 1 h with unlabeled competitor, then 4 h with biotin-labeled 75-bp Hlx1; temperature not stated; high values mean tight binding
# Settings: tags: N-terminal His tag (pBAD/HisB); dsDNA, one strand shown
# Chain of PRDM9Cst (Mus musculus (CAST/EiJ)) (chain, as listed by the source): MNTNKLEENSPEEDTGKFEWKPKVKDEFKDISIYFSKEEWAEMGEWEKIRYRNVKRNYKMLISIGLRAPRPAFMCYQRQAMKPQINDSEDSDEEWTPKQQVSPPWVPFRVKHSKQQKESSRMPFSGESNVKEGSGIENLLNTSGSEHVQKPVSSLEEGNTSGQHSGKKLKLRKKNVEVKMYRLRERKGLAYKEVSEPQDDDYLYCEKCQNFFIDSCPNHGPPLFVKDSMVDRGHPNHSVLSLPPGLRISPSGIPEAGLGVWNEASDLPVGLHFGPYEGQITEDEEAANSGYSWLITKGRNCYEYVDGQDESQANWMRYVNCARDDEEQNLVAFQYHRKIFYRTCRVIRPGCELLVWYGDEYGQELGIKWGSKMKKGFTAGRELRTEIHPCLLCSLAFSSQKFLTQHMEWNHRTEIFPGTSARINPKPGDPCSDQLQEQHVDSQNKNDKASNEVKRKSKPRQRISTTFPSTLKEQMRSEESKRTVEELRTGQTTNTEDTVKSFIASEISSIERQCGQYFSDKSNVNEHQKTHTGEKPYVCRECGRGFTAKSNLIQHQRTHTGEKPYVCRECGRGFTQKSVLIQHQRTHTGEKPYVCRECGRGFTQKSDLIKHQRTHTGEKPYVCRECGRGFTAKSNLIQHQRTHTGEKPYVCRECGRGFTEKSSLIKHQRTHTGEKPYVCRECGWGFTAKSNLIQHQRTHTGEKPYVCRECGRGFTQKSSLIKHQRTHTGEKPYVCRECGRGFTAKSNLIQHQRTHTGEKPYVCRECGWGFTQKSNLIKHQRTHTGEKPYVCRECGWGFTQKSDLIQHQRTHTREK
row,Sequence,binding signal
1,ATTGTGTGCAGACTTGGACCCTGCCCTTTCTTT,"-0.1 Bmut (0 = wild type, -1 = scrambled)"
2,AGAGTGTGCAGACTTGGACCCTGCCCTTTCTTT,"-0.8 Bmut (0 = wild type, -1 = scrambled)"
3,ATAGTGTGCAGACTTGGACCCGGCCCTTTCTTT,"-0.5 Bmut (0 = wild type, -1 = scrambled)"
4,ATAGTGTCCAGACTTGGACCCTGCCCTTTCTTT,"-0.1 Bmut (0 = wild type, -1 = scrambled)"
5,ATAGTGGGCAGACTTGGACCCTGCCCTTTCTTT,"-0.7 Bmut (0 = wild type, -1 = scrambled)"
6,ATAGTGCGCAGACTTGGACCCTGCCCTTTCTTT,"-0.2 Bmut (0 = wild type, -1 = scrambled)"
7,ATAGTGTGCAGACTTGGCCCCTGCCCTTTCTTT,"-0.9 Bmut (0 = wild type, -1 = scrambled)"
8,ATAGTGTGCAGACTTGGACCCTGCCCTTTCTTA,"0.13 Bmut (0 = wild type, -1 = scrambled)"
9,GTAGTGTGCAGACTTGGACCCTGCCCTTTCTTT,"0 Bmut (0 = wild type, -1 = scrambled)"
10,ATAGTGTGAAGACTTGGACCCTGCCCTTTCTTT,"-0.1 Bmut (0 = wild type, -1 = scrambled)"
11,ATAGTGTGCAGACTTGGACCGTGCCCTTTCTTT,"0.06 Bmut (0 = wild type, -1 = scrambled)"
12,ATAGTGTGCAGACTTGGACCCTGCGCTTTCTTT,"-0.4 Bmut (0 = wild type, -1 = scrambled)"
13,ATAGTGTGCAGACTTGGACTCTGCCCTTTCTTT,"0.01 Bmut (0 = wild type, -1 = scrambled)"
14,ATAGTGTGCAGTCTTGGACCCTGCCCTTTCTTT,"-0.2 Bmut (0 = wild type, -1 = scrambled)"
15,ATAGTGTGCAGACTTGGACCCTGCCCTCTCTTT,"-0.1 Bmut (0 = wild type, -1 = scrambled)"
16,ATAGTGTGCAGACATGGACCCTGCCCTTTCTTT,"-0.7 Bmut (0 = wild type, -1 = scrambled)"
17,ATAGTGTGCAGACTTGGACCCTGTCCTTTCTTT,"0.02 Bmut (0 = wild type, -1 = scrambled)"
18,ATAATGTGCAGACTTGGACCCTGCCCTTTCTTT,"-0.4 Bmut (0 = wild type, -1 = scrambled)"
19,ATAGTGAGCAGACTTGGACCCTGCCCTTTCTTT,"-0.3 Bmut (0 = wild type, -1 = scrambled)"
20,ATAGTGTGCAGACTTGGACCCTGCCCTATCTTT,"0.13 Bmut (0 = wild type, -1 = scrambled)"
21,ATAGTGTGCAGACTTGGACCTTGCCCTTTCTTT,"0.06 Bmut (0 = wild type, -1 = scrambled)"
22,ATAGTGTGCAGGCTTGGACCCTGCCCTTTCTTT,"-0.1 Bmut (0 = wild type, -1 = scrambled)"
23,ATAGTGTACAGACTTGGACCCTGCCCTTTCTTT,"0.1 Bmut (0 = wild type, -1 = scrambled)"
24,ATAGAGTGCAGACTTGGACCCTGCCCTTTCTTT,"0 Bmut (0 = wild type, -1 = scrambled)"
25,ATAGTGTGCAGACTTGGACCCTGGCCTTTCTTT,"0.03 Bmut (0 = wild type, -1 = scrambled)"
26,ATACTGTGCAGACTTGGACCCTGCCCTTTCTTT,"-0.1 Bmut (0 = wild type, -1 = scrambled)"
27,ATAGTGTGCAGACTTGTACCCTGCCCTTTCTTT,"-0.8 Bmut (0 = wild type, -1 = scrambled)"
28,ATAGTGTGCAGACTTGGACCCTTCCCTTTCTTT,"-0.3 Bmut (0 = wild type, -1 = scrambled)"
29,ATAGTGTGCAGACTTGGTCCCTGCCCTTTCTTT,"0.1 Bmut (0 = wild type, -1 = scrambled)"
30,ATAGTGTGCAGACTTGGATCCTGCCCTTTCTTT,"-0.3 Bmut (0 = wild type, -1 = scrambled)"
